# Data reported in PubChem BioAssay (NCI).
# This is part of a sample that, as a whole, favours compounds with a hit. Of some 79,000 tested, about 15% had one in any assay. Unmarked numbers belong to inactive results. Activity calls are given as the source filed them. Cut-off read from the data, not from the text of the source: active = growth inhibition above about 70%; inactive = the rest.
# Key:
# [1] = NCI Yeast Anticancer Drug Screen. Data for the rad50 strain (AID 155);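 note: 0% = growth of vehicle-only cultures of the same strain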; conditions: S. cerevisiae rad50 strain growth inhibition; at 50.0 µM; hits give high values
# Summary of the method: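 Readout: growth inhibition relative to vehicle-treated cultures. Compound exposure was carried out in a genetically defined yeast strain deficient in DNA damage repair.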
# [2] = NCI Yeast Anticancer Drug Screen. Data for the mec2-1 strain (AID 157); conditions: S. cerevisiae mec2-1 strain, at 50.0 µM, hits give high values
# Summary of the method: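 Yeast mec2-1 mutant treated with compound. Readout: growth inhibition vs vehicle controls.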
# [3] = NCI Yeast Anticancer Drug Screen. Data for the sgs1 mgt1 strain (AID 161);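 note: 0% = growth of cultures given vehicle only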; conditions: S. cerevisiae sgs1 mgt1 strain, at 50.0 µM, hits give high values
# Summary of the method: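 Mutant yeast exposed to compound; growth scored against vehicle-only wells.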
# [4] = NCI Yeast Anticancer Drug Screen. Data for the cln2 rad14 strain (AID 165);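 note: 0% = growth equal to vehicle treated cultures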; conditions: S. cerevisiae cln2 rad14 strain, at 50.0 µM, hits give high values
# Summary of the method: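 cln2 rad14 yeast strain; compound exposure; growth inhibition read vs vehicle controls.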
# [5] = NCI Yeast Anticancer Drug Screen. Data for the bub3 strain (AID 167); conditions: S. cerevisiae bub3 mutant strain, at 50.0 µM, hits give high values
# Summary of the method: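 Readout: yeast growth inhibition, expressed relative to vehicle-only wells. The test organism is a mutant strain from a panel with lesions in DNA repair or checkpoint genes.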
# [6] = NCI Yeast Anticancer Drug Screen. Data for the mlh1 rad18 strain (AID 175); conditions: S. cerevisiae mlh1 rad18 strain growth inhibition; at 50.0 µM; hits give high values
# Summary of the method: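 Yeast w/ defined DNA-repair lesions; compound exposure; growth vs vehicle controls → % inhibition.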
Compound,growth inhibition [1],growth inhibition [2] [%],growth inhibition [3] [%],growth inhibition [4] [%],growth inhibition [5] [%],growth inhibition [6] [%]
Cc1cc(N(CCC#N)CCC#N)ccc1/C=C1N=C(/C=C\c2ccccc2)N(NC(=O)CC(=O)Nc2ccccc2Cl)C\1=O,14.6%,-0.8,1.55,11.3,2.8,5.05
O=C1OC[C@H]2[C@@H]1[C@H]1O[C@@H]2C2=C(CCC2)C1=O,-27.4%,-38.8,-43.5,-19.7,-30.9,-51.3
CSCCCNC(=O)NS(=O)(=O)c1ccc(C)cc1,6.55%,-1.35,8.95,7.75,6.6,2.85
Nc1n[nH]c(CO)n1,7.3%,4.05,-6.6,9.65,-14.8,-7.1
COc1ccc(C2NC(C(=O)O)Cc3c2[nH]c2ccccc32)cc1OC (stereo unspecified),-12.2%,-5.6,-14.8,-12.9,-4.3,-22
O=C1CC2CCCCC2=C1O (stereo unspecified),18.4%,-11.2,14.1,17.9,-3.1,13.8
O=C1CC[C@@H](C(=O)Nc2cccc3ccccc23)N1,-7.15%,8.45,8.5,-24.4,10.6,21.2
C=C(COC(C)=O)CC(/C=C(\C)CCC=C(C)C)OC(C)=O (stereo unspecified),-6.25%,-1.15,8.9,-11.5,-5.25,11
COc1ccc(NC(=O)C(=O)C2NC(=S)NC2=O)c(OC)c1 (stereo unspecified),34.4%,16.5,11.6,15.3,3,3.2
CC(O)C(O)C(O)CO (stereo unspecified),6.1%,18.4,-3.85,19.8,24.4,8.95
O=C(Nc1ccc(NC(=O)Nc2cc(C(F)(F)F)ccc2Oc2ccc(Cl)c(Cl)c2)cc1)Nc1cc(C(F)(F)F)ccc1Oc1ccc(Cl)c(Cl)c1,-28.2%,-45.4,-13.4,-23.2,-35.1,-19.7
CCOC(=O)c1[nH]c2ccc(O)c3c2c1CCC3=O,30.6%,-4.15,-3.6,13.1,6.4,16.5
CCCCCCCCCCC(CCCCCCCCCC)=NN=C(CCCCCCCCCC)CCCCCCCCCC,-41.4%,9.45,1.35,25.9,1.1,-9.3
COC(=O)C1(c2ccccc2)Cc2ccccc2-c2ccccc21 (stereo unspecified),-24.1%,-9.5,-10.2,-16.3,26.1,-17
C1CCCC2(CCC1)OCCO2,0.7%,10.4,-4.05,-9.55,17.1,1.65
CCn1cc2c(=O)n3ncn(-c4ccc(Br)cc4)c3nc2n1,-8.05%,9.75,3.2,-16.4,-28.8,-12.2
CC(C)N(C(=O)c1cccc2ccccc12)C(C)C,16.4%,6.95,8.35,4.55,8,32.2
C=CCC(O)c1ccc(OC)c(OC)c1 (stereo unspecified),2.55%,-3.3,-6.3,-19.1,3.4,0.55
COc1cc(-c2cc(OC)c(N=N/C(=N/Nc3ccc([N+](=O)[O-])cc3)c3ccc([N+](=O)[O-])cc3)cc2Cl)c(Cl)cc1N=N/C(=N\Nc1ccc([N+](=O)[O-])cc1)c1ccc([N+](=O)[O-])cc1,7.9%,9.65,-5.95,-21.2,-14.2,-13.8
O=C(O)c1cncc(C(=O)O)c1,-37%,-12.7,-14.7,-7.6,-47.5,-24.6
COC(=O)C(NC(=O)C(=O)NC(C(=O)OC)C(C)(C)S)C(C)(C)S (stereo unspecified),3.85%,-9.1,-2.3,-12.7,-5,4.25

Compound,growth inhibition [1],growth inhibition [2] [%],growth inhibition [3] [%],growth inhibition [4] [%],growth inhibition [5] [%],growth inhibition [6] [%]
COC(=O)CCC(=O)Nc1ccc(Cl)cc1C,-22.8%,-9.45,-19.9,-6.5,-60,-21.2
CC1(C)C[C@H](OC2CCCCO2)[C@H]2O[C@@]2(C)C1 (stereo partly specified),10.8%,4.3,-29.8,1.1,18.4,3.95
O=[N+]([O-])c1ccccc1OC1OC(CO)C(O)C(O)C1O (stereo unspecified),-2.35%,-5.6,14.2,-33.8,-14.8,7.2
O=C(O)O.O=C(O)O.O=C(O)O.[Co],-9.35%,38.3,-2.75,-11.6,8.65,-5.05
C1=CC([P+](Cc2ccccc2)(c2ccccc2)c2ccccc2)CC1 (stereo unspecified),81.8% (active),65.5,55.9,-1.55,52.6,52.9
COC(=O)c1ccc(C(=O)OC)c2nn3c(N)nnc3nc12,8.85%,15,7.55,-12.4,9.15,2.9
COC(=O)c1ccc(NC(=O)c2cc(OC)c(OC)c(OC)c2)cc1,-24.3%,-24.1,-19.4,-5.05,-9,-24
COc1cc(/C=C/C=C2\CC/C(=C\C=C\c3ccc(O)c(OC)c3)C2=O)ccc1O,10.2%,18.4,31.4,37.7,29.5,-9.1
CCO[C@@H]1C2C=CC(C2)[C@H]1[N+](=O)[O-] (stereo partly specified),-11.8%,12.2,-5.65,15.4,3.05,-5.4
CN(Cc1ccccc1)C(OCc1ccccc1)c1ccccc1 (stereo unspecified),3.15%,-13,10.1,-8.3,20.4,5.4
Nc1nnc2nc(C(C(=O)/C=C\c3cccc(O)c3)c3nc4nnc(N)n4[nH]c3=O)c(=O)[nH]n12,30.4%,15.1,19.6,1.65,-5.35,19.7
Nc1c(Br)cc2c(c1Br)C(=O)c1ccccc1-2,3.95%,8.8,23.6,8.8,15.2,-0.05
O=[N+]([O-])c1ccccc1N=N/C(Cc1ccccc1)=N\Nc1ccccc1,10.8%,19.9,-8.25,11.6,-12.6,-17.8
Clc1cccc(-c2ncc(-c3ccccc3)o2)c1,8.7%,-3.8,-0.6,-29.2,2.15,19.1
O=C1OCCC1(Cc1ccc(Cl)cc1)Cc1ccc(Cl)cc1,-16.1%,-22.9,-4.7,10.4,1.45,-3.05
CC(C(=O)c1ccccc1)C(c1ccccc1)N1CCOCC1 (stereo unspecified),2.1%,-7.5,-16.3,3.25,6.35,-5.15
Clc1ccc(-n2cccc2)cc1,-4.75%,0.25,10.7,5.8,-19.6,-6.3
CC(=O)OC1C=CC(OC(C)=O)C2C1[C@H]1C3C=CC=CC3[C@@H]2S1=O (stereo partly specified),-36.8%,-35.8,-17.2,-6.5,6.25,-27.1
O=C(/C=C/c1ccccc1)Sc1ccccc1,-2%,-7.6,13.2,-1.75,-8.1,1.65
CC1CCC(C(C)C)C(OC(=O)N/N=C/N(C)C)C1 (stereo unspecified),1.65%,17.2,4.4,20,-0.95,25.1
